SMILES strings stand for the structures. About 6,500 (11%) of roughly 59,000 compounds were called active. Not shown: some 15% with an inconclusive outcome. Cut-off read from the data, not from the text of the source: active = max dye-equivalent concentration above about 10 nM; inconclusive = mostly about 1.1 nM to 9.6 nM; inactive = weaker than that. For the sample, actives were picked, then their nearest neighbours and some compounds at random.

The record followed here is PubChem BioAssay AID590 (National Center for Advancing Translational Sciences (NCATS), 2007).

A short description of this assay: qHTS Assay for Spectroscopic Profiling in A350 Spectral Region. The conditions noted are these: Compound autofluorescence, 340/450 nm, Alexa 350 dye-equivalents; active compounds read high.
Turning to `CCc1ccc(-c2nnn(Cc3nc4ccccc4s3)n2)cc1`, the max dye-equivalent concentration result is “inactive”.

As for `COC(=O)c1sc(NC(=O)c2ccc(OC)cc2OC)nc1C`, the max dye-equivalent concentration entry was “inactive”.

`Cc1cccc(N=C2NC(=O)CS2)c1C`: the max dye-equivalent concentration result is “inactive”.

For the compound `CC(C)CSC[C@@H]1O[C@H](n2cnc3c(N)nccc32)[C@H](O)[C@@H]1O`, the max dye-equivalent concentration result is “inactive”.

With `COc1ccc(Oc2ncc3nc(-c4ccc(F)cc4)c(=O)n(C)c3n2)cc1`, the max dye-equivalent concentration entry is “inactive”.

Turning to `O=C(O)C1CC=C(Cl)CC1C(=O)NCc1ccccc1` (stereo not drawn), the max dye-equivalent concentration result is “inactive”.

With `c1ccc(-c2cc(-c3nnc4sc(-c5ccccn5)nn34)[nH]n2)cc1`, the max dye-equivalent concentration entry was “inactive”.

`Cc1cc(C)c(C(=O)CN2C(=O)CCC2=O)cc1C`: the max dye-equivalent concentration result was “inactive”.

For `COc1ccc(OC)c(NC(=O)CSc2nc3cccnc3n2C)c1`, the max dye-equivalent concentration result is “inactive”.

Turning to `O=C1C=C(NCCNc2c(F)c(F)c(CO)c(F)c2F)CCC1`, the max dye-equivalent concentration result was “inactive”.

For the compound `CC(Oc1ccc(Cl)cc1)C(=O)Nc1ncccn1` (stereo not drawn), the max dye-equivalent concentration entry was “inactive”.

As for `CCOC(=O)CN(C)Cc1c[nH]c2ccccc12`, the max dye-equivalent concentration entry was “inactive”.

With `NS(=O)(=O)c1cc(C(=O)O)c(Cl)c([N+](=O)[O-])c1Cl`, the max dye-equivalent concentration entry was “inactive”.

Turning to `CC(=O)Nc1ccc(S(=O)(=O)Nc2nc3n(n2)C(c2ccccc2)CC(=O)N3)cc1` (stereo not drawn), the max dye-equivalent concentration entry was “inactive”.

Regarding `COc1c(C)cccc1C(=O)Nc1cc(Cl)ccc1N1CCOCC1`, the max dye-equivalent concentration result is “inactive”.

For `O=C(NCc1cn2ccsc2n1)Nc1cccc(Cl)c1`, the max dye-equivalent concentration entry is “inactive”.

With `COc1ccc2[nH]c(=O)c(CN(Cc3nnnn3CCc3ccccc3)CC3CCCO3)cc2c1` (stereo not drawn), the max dye-equivalent concentration is 300 nM (active).

With `CCCCOc1ccc(Cl)cc1CSc1nncn1N`, the max dye-equivalent concentration result is “inactive”.

Take `O=C1CC2(CCCCC2)Oc2ccc(OCC(=O)N3CCOCC3)cc21`: the max dye-equivalent concentration was 1100 nM (active).

As to `Cc1cccn2c(=O)c3cc(C#N)c(=O)n(CCCN4CCOCC4)c3nc12`, the max dye-equivalent concentration is 12000 nM (active).

`O=C(O)COc1nsnc1N1CCOCC1`: the max dye-equivalent concentration entry was “inactive”.

Turning to `Cc1ccc(-c2nnn(CC(=O)N(CCO)C(C(=O)NC(C)(C)C)c3ccncc3)n2)cc1` (stereo not drawn), the max dye-equivalent concentration entry was “inactive”.

For the compound `Cc1ccc(-n2ncc3c2ncn2nc(-c4ccco4)nc32)c(C)c1`, the max dye-equivalent concentration result is “inactive”.

`COc1cc(C2C3C(=O)N(c4ccccc4)C(=O)C3ON2c2ccccc2)ccc1O` (stereo not drawn): the max dye-equivalent concentration entry is “inactive”.

With `CCCc1nc2c3cnn(-c4cccc(Cl)c4)c3ncn2n1`, the max dye-equivalent concentration entry is “inactive”.

With `Cc1nc2ccccc2cc1O`, the max dye-equivalent concentration is 2500 nM (active).

Consider `CC1(C)Cc2c(sc3nc4n(c(=N)c23)CCCCC4)CO1`, for which the max dye-equivalent concentration entry is “inactive”.

Take `Cc1ccc(C(=O)CS(C)(=O)=O)cc1`: the max dye-equivalent concentration was 19 nM (active).

On to `COc1ccc(C2C(C(=O)Nc3ccccc3OC)=C(C)Nc3nnnn32)c(OC)c1` (stereo not drawn), for which the max dye-equivalent concentration result is “inactive”.

For `COc1cccc(N(C(=O)c2ccn[nH]2)C2(C(=O)Nc3c(C)cccc3C)CCCCC2)c1`, the max dye-equivalent concentration result was “inactive”.

As to `O=C(NCCSc1ccccc1)c1ccco1`, the max dye-equivalent concentration result was “inactive”.

Take `COc1ccc(C2=CC(c3cccc(OC)c3)n3nnnc3N2)cc1` (stereo not drawn): the max dye-equivalent concentration is 15 nM (active).

`Cc1cccc2cc(CN(Cc3ccc4c(c3)OCO4)Cc3nnnn3C3CCCC3)c(=O)[nH]c12`: the max dye-equivalent concentration entry is “inactive”.

Regarding `O=C(CS(=O)(=O)Cc1ccccc1)NCC1CCCO1` (stereo not drawn), the max dye-equivalent concentration result was “inactive”.

In the case of `O=C(Nc1ccccc1)c1cccnc1Nc1ccccc1`, the max dye-equivalent concentration entry is “inactive”.

Take `CC(C)(C)c1csc(NC2=NS(=O)(=O)c3ccccc32)n1`: the max dye-equivalent concentration result was “inactive”.

For `Cn1c(=O)n(C)c2cc(C(=O)Nc3ccc4c(c3)OCO4)ccc21`, the max dye-equivalent concentration entry is “inactive”.

Take `CC1(C)CC(=O)c2sc(N)nc2C1`: the max dye-equivalent concentration result was “inactive”.

On to `CC1CCN(Cc2nc3c(c(=O)n(C)c(=O)n3C)n2CCc2ccccc2)CC1`, for which the max dye-equivalent concentration entry is “inactive”.

In the case of `Cc1c(C)c2cc3c4c(oc3c(C)c2oc1=O)CCCC4`, the max dye-equivalent concentration is 25 nM (active).

In the case of `COc1ccc(S(=O)(=O)N(CCCN2CCCC2=O)Cc2cc3c(C)ccc(C)c3[nH]c2=O)cc1`, the max dye-equivalent concentration is 13 nM (active).

Take `Fc1ccc2nc(-c3ccccc3)nc(SCc3nnc(-c4ccccc4)o3)c2c1`: the max dye-equivalent concentration is 38 nM (active).

As for `O=C(CSc1nc2ccccc2[nH]1)c1cccs1`, the max dye-equivalent concentration result is “inactive”.

For `O=C(Nc1ccc(Oc2ccccc2)cc1)c1ccco1`, the max dye-equivalent concentration entry was “inactive”.

Consider `CCNC(=O)c1c(O)c2cccc3c2n(c1=O)CC3`, for which the max dye-equivalent concentration is 22 nM (active).

For the compound `CCn1c2c(c3ccc(OC)cc31)CCCC2=O`, the max dye-equivalent concentration was 11 nM (active).

In the case of `O=C(CC(NS(=O)(=O)c1ccc(Cl)cc1)c1ccco1)NC1CCCC1` (stereo not drawn), the max dye-equivalent concentration entry is “inactive”.

For `CC1CCCC(NC(=O)CN2CCN(Cc3ccc(Cl)cc3)C2=O)C1C` (stereo not drawn), the max dye-equivalent concentration entry was “inactive”.

For `O=C(O)CCN1C(=O)CC2(CCCCC2)C1=O`, the max dye-equivalent concentration entry is “inactive”.

With `O=C(Nc1cccc(NC(=O)N2CCN(c3ccccc3)CC2)c1)N1CCN(c2ccccc2)CC1`, the max dye-equivalent concentration result is “inactive”.

As to `COC(=O)[C@@H]1[C@H]2C[C@H]3c4[nH]c5cc(OC)ccc5c4CCN3C[C@@H]2C[C@@H](OC(=O)c2cc(OC)c(OC)c(OC)c2)[C@@H]1OC`, the max dye-equivalent concentration entry was “inactive”.

In the case of `COCCCN1C(=O)c2ccc(C(=O)Nc3ccc(OC)cc3OC)cc2C1=O`, the max dye-equivalent concentration entry is “inactive”.

Turning to `O=C(Nc1ncccn1)c1cccs1`, the max dye-equivalent concentration result was “inactive”.

With `CC(=O)N1CCC2(CCCN(Cc3ccc(C#N)cc3)C2)CC1`, the max dye-equivalent concentration entry is “inactive”.

Take `Cc1cnc(CNc2nc(-c3cccnc3)nc3ccccc23)cn1`: the max dye-equivalent concentration entry was “inactive”.

For `CC(=O)OCC(=O)[C@@]1(O)CC[C@@H]2[C@H]3CCC4=CC(=O)C=C[C@]4(C)[C@]3(F)[C@@H](O)C[C@@]21C`, the max dye-equivalent concentration entry was “inactive”.

Consider `Cc1cc(C)nc(-n2nc(C)cc2NC(=O)c2ccc(Br)o2)n1`, for which the max dye-equivalent concentration entry is “inactive”.

For the compound `COc1ccc2c(c1OC)C(=O)N(c1ncn[nH]1)C2`, the max dye-equivalent concentration entry was “inactive”.

Regarding `O=C(Cn1ccc(=O)[nH]c1=O)Nc1ccc(C(=O)O)c(O)c1`, the max dye-equivalent concentration result is “inactive”.

As for `CCOC(=O)C1(Cc2ccc(O)cc2)NC(c2ccccc2F)C2C(=O)N(C)C(=O)C21` (stereo not drawn), the max dye-equivalent concentration entry was “inactive”.

Consider `COc1ccccc1NC(=O)C1=C(C)Nc2nnnn2C1c1cccc(Br)c1` (stereo not drawn), for which the max dye-equivalent concentration result is “inactive”.

Take `O=S(=O)(O)c1nc2ccccc2n1Cc1ccc(Cl)cc1Cl`: the max dye-equivalent concentration result was “inactive”.

On to `CCOc1cc(-c2nc3cc(C)ccn3c2NCC2CCCO2)ccc1O` (stereo not drawn), for which the max dye-equivalent concentration was 78 nM (active).

Consider `CN(C)CCCn1c2ccccc2c2cnccc21`, for which the max dye-equivalent concentration result was “inactive”.

On to `NS(=O)(=O)c1cc2c(cc1Cl)NC(C(Cl)Cl)NS2(=O)=O` (stereo not drawn), for which the max dye-equivalent concentration is 7200 nM (active).

Turning to `COc1ccc(OCCCON2C(=O)c3ccccc3C2=O)cc1`, the max dye-equivalent concentration entry is “inactive”.

Consider `COc1ccc(NC(=O)N2CC3(CCN(C(=O)c4cccn4C)CC3)C2)cc1`, for which the max dye-equivalent concentration result was “inactive”.

On to `O=C(NCC12CC3CC(C1)CC(CNC(=O)N1CCCC1)(C3)C2)N1CCCC1`, for which the max dye-equivalent concentration result is “inactive”.
